Mdm2-MdmX inh: inhibitors of human Mdm2-MdmX association, primary screen, cell-based, luminescence, split luciferase, SaOS-2, uHTS; SaOS-2 split-luciferase Mdm2/MdmX complementation; inhibition, % at 8 µM; 3% of 330,000 active; AID 485346, 2010;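 active = inhibition of at least 50% at 8 µM in the primary screen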
CSC inhib: cancer stem cell viability inhibitors, primary screen, luminescence. cancer stem cell-like cells viability. 1.1% of 300,000 active. AID 2717, 2010. inhibition, % at 7.5 µM; in the data active = inhibition above about 75%; tested in HMLE shEcad cells
SKKanGAS inh: S. pyogenes SKKanGAS growth inhibitors in kanamycin, primary screen, streptokinase expression inhibitor project, SKKanGAS strain, BacTiter-Glo luminescence. inhibition, % at 7.5 µM. 6 h. 1.3% of 300,000 active;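 active = mean replicate score, as percent of positive control median, at least 50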;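 also: strain carries kanamycin resistance gene driven by streptokinase promoter and grows in 40 µg/ml kanamycin; loss of luminescence reflects streptokinase promoter inhibition or plain growth inhibition; 0% = median of DMSO wells and 100% = positive control at its reference dose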
MPTP inh: mitochondrial permeability transition pore inhibitors, primary screen, biochemical, isolated mouse mitochondria, absorbance; Ca2+ swelling absorbance, 30 min; inhibition, % at 10 µM; 1.4% of 360,000 active; AID 602449, 2012;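 active = inhibition of 50% or more, scaled per plate between neutral and stimulator controls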;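 also: 0% = DMSO wells given calcium and 100% = 1 mM EGTA wells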
GRIN3A LBD mod: binders of NR3A ligand-binding domain, primary screen, biophysical, differential scanning fluorimetry, uHTS; Tm shift relative to glycine control, % at 25 µM; 2.5% of 340,000 active; AID 1259313, 2017; Glutamate receptor ionotropic, NMDA 3A (GRIN3A) ligand-binding domain; NR3A LBD differential scanning fluorimetry, Tm shift; 0% = protein alone, 100% = glycine-bound protein;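 active = melting temperature shift of at least 10% of the positive control shift, at one fixed dose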
Beta apoptosis: inhibitors of cytokine-induced beta cell apoptosis, primary screen, luminescence; protection from apoptosis, % (test concentration not listed); 0.8% of 300,000 active; INS-1E cytokine-induced death, ATP luminescence, 48 h; percent of positive-control rescue, neutral wells zero;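 active = Every replicate reaches about 75%, or at least half do and their mean reaches it too, limit read from the data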;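 also: 0% = cytokine-treated negative control wells and 100% = positive control rescue; higher means more ATP so stronger rescue from cytokine killing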
Mdm2-MdmX conf: Mdm2-MdmX complex disruptors, retested hits, confirmation, luminescence, single concentration; inhibition, % at 8 µM; shares compounds with Mdm2-MdmX inh; 55% of 10,000 active; Mdm2-MdmX binding, luminescent assay; in the data active = inhibition above about 40%
FLuc counter: full-length luciferase signal inhibition, confirmation, counter-screen for Mdm2/MdmX interaction inhibitor project, cell-based, single concentration, SaOS-2. shares compounds with Mdm2-MdmX inh. SaOS-2 full-length luciferase counterscreen, luminescence. inhibition, % at 8 µM. 77% of 6,200 active. AID 504607, 2011;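 active = mean inhibition at 8 µM reaching about 37%, which flags the compound as non-specific, limit read from the data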;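 also: p53-null SaOS-2 cells with luciferase driven by a doxycycline-inducible promoter; compound on cells about two nights before reading with doxycycline added after day one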
* = called active by the depositor. Only some compounds are listed: those with a hit (about 6.9% of all), similar ones and a draw of the others.

What do the screens show for `CCc1ccc2c(c1)C1(NN=C(c3cccc4ccccc34)S1)C(=O)N2` (stereo not given)?
Mdm2-MdmX inh: 78*; CSC inhib: 9; SKKanGAS inh: 79*; MPTP inh: 0; Beta apoptosis: 63; Mdm2-MdmX conf: 75*; FLuc counter: 30

How did COc1ccc(-c2ccc([C@H]3[C@H]4C=CC[C@@H](C)[C@@H]4C(=O)N3Cc3ccccc3)c(F)c2)cc1C do in these assays?
Mdm2-MdmX inh: 29; CSC inhib: 36; SKKanGAS inh: 28; MPTP inh: 3; GRIN3A LBD mod: 3; Beta apoptosis: 2

What do the screens show for `COc1cc(/C=C2\SC(=S)N(CCC(=O)Nc3ccc(O)cc3)C2=O)cc(OC)c1OC`?
Mdm2-MdmX inh: 92*; CSC inhib: 16; SKKanGAS inh: 9; MPTP inh: 0; GRIN3A LBD mod: -9; Beta apoptosis: 4; Mdm2-MdmX conf: 15

How did CCOC(=O)C(C)Oc1cccc2c(=O)n(CC(=O)NCc3ccco3)ccc12 (stereo not given) do in these assays?
Mdm2-MdmX inh: 51*; CSC inhib: 55; SKKanGAS inh: 0; MPTP inh: -1; GRIN3A LBD mod: -2; Beta apoptosis: 26; Mdm2-MdmX conf: 58*; FLuc counter: 63*

Results for COc1ccc(-c2csc(NC(C)=O)n2)cc1OC ?
Mdm2-MdmX inh: 2; CSC inhib: 2; SKKanGAS inh: -3; MPTP inh: 0; GRIN3A LBD mod: 4; Beta apoptosis: -5

How did COc1ccc(C(C(=O)NC2CCCC2)N(C(=O)c2snc(-c3ccc(F)cc3)c2N)c2ccc(F)cc2)cc1 (stereo not given) do in these assays?
Mdm2-MdmX inh: 57*; CSC inhib: 14; SKKanGAS inh: -4; MPTP inh: 4; GRIN3A LBD mod: -4; Beta apoptosis: 11; Mdm2-MdmX conf: 9

Results for Fc1cccc(CCN2CCNC[C@@H]2CC2CCCCC2)c1 ?
Mdm2-MdmX inh: 26; CSC inhib: 4; MPTP inh: -1; GRIN3A LBD mod: -1; Beta apoptosis: 0

Results for CNC(=O)C1CCN(S(=O)(=O)c2c(C)noc2/C=C/c2ccc(OC)cc2)CC1 ?
Mdm2-MdmX inh: -30; CSC inhib: -4; SKKanGAS inh: -1; MPTP inh: -1; GRIN3A LBD mod: -1; Beta apoptosis: -5

What do the screens show for `CCOC(=O)C1CCN(Cc2ccc(O)c3ncccc23)CC1`?
Mdm2-MdmX inh: 81*; CSC inhib: 41; SKKanGAS inh: 0; MPTP inh: 0; GRIN3A LBD mod: 0; Beta apoptosis: 85*; Mdm2-MdmX conf: 62*; FLuc counter: 50*

What do the screens show for `C/C(=N\NC(=O)c1nnn(-c2nonc2N)c1CSc1ccc(Cl)cc1)c1ccco1`?
Mdm2-MdmX inh: 43; CSC inhib: -6; SKKanGAS inh: 0; MPTP inh: 1; GRIN3A LBD mod: -2; Beta apoptosis: -2

Results for COc1cc(OC)c(C(=O)OC(C)C(=O)NCc2ccc3c(c2)OCO3)cc1OC (stereo not given) ?
Mdm2-MdmX inh: 25; CSC inhib: -12; MPTP inh: -2; GRIN3A LBD mod: -1; Beta apoptosis: -4

Results for Cc1cc(=O)n2[nH]cc(-c3ccccc3)c2n1 ?
Mdm2-MdmX inh: 2; CSC inhib: -6; SKKanGAS inh: -1; MPTP inh: -1; GRIN3A LBD mod: -1; Beta apoptosis: -5

Results for CCC1ON(c2ccccc2)C2c3nc4ccccc4n3CC12 (stereo not given) ?
Mdm2-MdmX inh: 12; CSC inhib: 0; SKKanGAS inh: 0; MPTP inh: -1; GRIN3A LBD mod: 2; Beta apoptosis: 3

Results for CCCNC(=O)C(Cc1ccc(Cl)cc1)NC(=O)c1ccc(-c2ccccc2)cc1 (stereo not given) ?
Mdm2-MdmX inh: 59*; CSC inhib: 5; MPTP inh: 0; GRIN3A LBD mod: 2; Beta apoptosis: 24; Mdm2-MdmX conf: 17

What do the screens show for `CCc1nnc(NC(=O)CSc2nc3cc(OC)c(OC)cc3cc2C)s1`?
Mdm2-MdmX inh: 10; CSC inhib: 3; SKKanGAS inh: -2; MPTP inh: 0; GRIN3A LBD mod: -1; Beta apoptosis: 4

Results for O=C(CNC(=O)C(c1ccccc1)c1ccccc1)N/N=C/c1ccc(O)cc1O ?
Mdm2-MdmX inh: 70*; CSC inhib: 133*; SKKanGAS inh: 22; MPTP inh: 2; GRIN3A LBD mod: -5; Beta apoptosis: 44; Mdm2-MdmX conf: 77*; FLuc counter: 38*

What do the screens show for `COc1ccc(/C=C/C(=O)c2ccc(OC)cc2OC)cc1`?
Mdm2-MdmX inh: 25; CSC inhib: -7; SKKanGAS inh: -2; MPTP inh: 2; GRIN3A LBD mod: -1; Beta apoptosis: -1

Results for Cc1ccc(-c2nc(N/N=C/c3ccncc3)c3ccccc3n2)cc1 ?
Mdm2-MdmX inh: -24; CSC inhib: -18; SKKanGAS inh: 9; MPTP inh: 1; GRIN3A LBD mod: -32; Beta apoptosis: 64

What do the screens show for `O=C(Nc1ccc(Br)cc1)C1CCCN(C2=NS(=O)(=O)c3ccccc32)C1` (stereo not given)?
Mdm2-MdmX inh: 28; MPTP inh: 0; GRIN3A LBD mod: 0; Beta apoptosis: 0

How did Cn1ccnc1/C(=N\NC(=O)c1ccccc1)c1cccc([N+](=O)[O-])c1 do in these assays?
Mdm2-MdmX inh: 2; CSC inhib: -6; SKKanGAS inh: 4; MPTP inh: -4; GRIN3A LBD mod: 0; Beta apoptosis: 0

How did O=C(NCc1ccco1)c1ccc2nc([C@@H]3O[C@H](CO)[C@H](O)[C@H](O)[C@H]3O)[nH]c2c1 do in these assays?
MPTP inh: 2

How did C[C@@H]1CC=C[C@@H]2[C@H]1C(=O)N(Cc1ccccc1)[C@H]2c1cccc(Br)c1 do in these assays?
Mdm2-MdmX inh: 65*; MPTP inh: -1; GRIN3A LBD mod: -3; Mdm2-MdmX conf: 11

High-throughput results from PubChem.
